{"source": "PubChem BioAssay (NCI)", "note": "Values joined by “and” are separate entries in the source; they are usually repeats but may differ in a detail not shown here. Equal values may be shown once. The panel holds about 83,000 compounds, 20% with a hit somewhere; the sample as a whole holds those more often.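 Assay: single dose, 48 h. Readout: percent growth (0 = no net growth; negative = cell death). Active: <10.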 Active and inactive are the calls of the source."}
{"tested_on": "MDA-MB-468 breast", "experiment": "NCI-60 one-dose screen, 48 h (100 = growth as untreated, 0 = no growth, -100 = all killed)", "settings": "10 µM unless noted"}
{"smiles": "O=C(CSc1nccc(=O)[nH]1)Nc1ccc(-c2nc3ccccc3[nH]2)cc1", "growth": "118% (inactive)"}
{"smiles": "O=C1c2ccc3c4ccc5c6c(ccc(c7ccc(c2c37)C(=O)N1CCC[P+](c1ccccc1)(c1ccccc1)c1ccccc1)c64)C(=O)N(CCC[P+](c1ccccc1)(c1ccccc1)c1ccccc1)C5=O", "growth": "-2.38% (active)"}
{"smiles": "CNC(=O)c1cc(Oc2ccc3nc(NC(=O)c4ccc5ncccc5c4)sc3c2)ccn1", "growth": "73.7% (inactive)"}
{"smiles": "CCCCCN1C=C/C(=C\\C(=O)N(C)c2ccc(Oc3ccccc3)cc2)c2ccccc21", "growth": "22.3% (inactive)"}
{"smiles": "C=C1C(=O)O[C@H]2[C@H]1CC/C(COC(=O)c1ccc(Cl)nc1)=C\\CC[C@@]1(C)O[C@@H]21", "growth": "-25.1% (active)"}
{"smiles": "O=[N+]([O-])c1ccc(O)c2ncccc12", "growth": "30.6% (inactive) and 1.77% (active)"}
{"smiles": "CC1=CC(=O)c2cccc(NC3=NCCO3)c21", "growth": "107% (inactive)"}
{"smiles": "COc1cccc2c1[C@H](OC)[C@]13O[C@@]1(C2=O)[C@H](O)[C@H](C)[C@@](O)(C(=O)[C@@H]1O[C@H]1C)[C@@H]3O", "growth": "-40.5% (active)"}
{"smiles": "COc1ccc(-c2ccc(-c3ccc(C(=N)N)cn3)o2)cc1Cl", "growth": "-9.43% (active)"}
{"smiles": "COC1CCN(Cc2ccc3c(NNC(=O)c4cnccn4)nc4cc(F)ccc4n23)C1", "note": "(stereo unspecified)", "growth": "-32.1% (active)"}
{"smiles": "O=C(CSc1nnc(-c2ccc(Cl)cc2)n1-c1ccccc1)Nc1ccccc1Cl", "growth": "78.5% (inactive)"}
{"smiles": "Cc1c(C(=O)O[C@H]2[C@@H]3[C@H](C)CC[C@H]3[C@]3(C)O[C@@]2(C2CCCCC2)C[C@H]3OC(=O)CO)ccc2ccccc12", "growth": "22.5% (inactive)"}
{"smiles": "COc1cc2c3c(n(CCCNCC4CC4)c(=O)c2cc1OC)-c1cc2c(cc1C3=O)OCO2", "growth": "41.4% (inactive)"}
{"smiles": "COc1cnc2c(c1)C(=O)c1c-2n(CCCN2CCN(C)CC2)c(=O)c2cc([N+](=O)[O-])ccc12", "growth": "-57.9% (active)"}
{"smiles": "Cn1c2c(c(=O)[nH]c1=O)NC1=C(C(=O)c3ccccc31)C1(C=C(O)c3ccccc31)N2", "note": "(stereo unspecified)", "growth": "100% (inactive)"}
{"smiles": "CCOc1ccccc1-n1c(CN2CCN(C(=O)COc3ccc(CNCCCCCCN4C5CCCC4CC(OC(=O)Nc4cc(C)ccc4OC)C5)cc3)CC2)nc2ccccc2c1=O", "note": "(stereo unspecified)", "growth": "-79.1% (active)"}
{"smiles": "COc1nc2ccccc2s1", "growth": "113% (inactive)"}
{"smiles": "Cc1cc(NCc2cc(Nc3ccnc4cc(Cl)ccc34)ccc2F)nc(N2CCSCC2)n1", "growth": "-17.3% (active)"}
{"smiles": "COc1cc2nc(N3CCCC3)nc(Nc3ccccc3)c2cc1OC", "growth": "-38.2% (active)"}
{"smiles": "Cc1ccc2cnc(N)c(C#Cc3cncc(C(=O)Nc4ccc(CN5CCN(C)CC5)c(C(F)(F)F)c4)c3)c2c1", "growth": "-87.1% (active)"}
{"smiles": "CCOC(=O)c1ccc(NC(=O)c2nc(-c3cc(OC)c(OC)c(OC)c3)n(-c3ccc(Cl)cc3)n2)cc1", "growth": "107% (inactive)"}
{"smiles": "Cc1nn(-c2nc3ccccc3[nH]2)c2c1C(c1ccc(OCc3ccc(F)cc3)cc1)CC(=O)N2", "note": "(stereo unspecified)", "growth": "65.3% (inactive)"}
{"smiles": "O=C(N/N=C\\c1ccc(F)cc1)c1ccc2nc(-c3ccc(Br)cc3)[nH]c2c1", "growth": "34.7% (inactive)"}
{"smiles": "O=C(C[C@]1(O)C(=O)Nc2ccccc21)c1cccc(C(F)(F)F)c1", "growth": "83.9% (inactive)"}
{"smiles": "O=C(NCc1ccc(F)cc1)C1CN(c2ccc(Cl)cc2)N(c2ccc(Cl)cc2)C1=O", "note": "(stereo unspecified)", "growth": "43.1% (inactive)"}
{"smiles": "NC1=NC(c2ccc(Cl)cc2)C2=C(N1)/C(=C/c1ccc(Cl)cc1)CCC2", "note": "(stereo unspecified)", "growth": "62.2% (inactive)"}
{"smiles": "COc1cc(N2C(=O)[C@H](c3ccccc3)C2c2ccc(SC)cc2)cc(OC)c1OC", "note": "(stereo partly specified)", "growth": "-9.99% (active)"}
{"smiles": "O=c1c2ccccc2c(=O)c2c1sc1c(=O)c3ccc(O)cc3c(=O)c12", "growth": "-43.6% (active)"}
{"smiles": "COc1cccc(C(=O)OCC(O)C(=O)NC23CC4CC(CC(C4)C2)C3)c1", "note": "(stereo unspecified)", "growth": "88% (inactive)"}
{"smiles": "Cc1c(C(=O)O)c(=O)n(-c2ccccc2)n1C", "growth": "127% (inactive)"}
{"smiles": "COc1ccc2c(c1)OC1=C(C(=O)OC1)C2c1cc(OC)c2c(c1)OCCO2", "note": "(stereo unspecified)", "growth": "1.92% (active)"}
{"smiles": "CSc1ccc(N=C=C(c2ccccc2)c2ccccc2)cc1", "growth": "97.1% (inactive)"}
{"smiles": "CCOc1ccc(N2C(=O)CCSC2=S)cc1", "growth": "97.1% (inactive)"}
{"smiles": "Nc1c(C(=O)Nc2ccccc2F)sc2nc3c(cc12)C(=O)CCC3", "growth": "-15.2% (active)"}
{"smiles": "Cc1ccc(NS(=O)(=O)c2ccc(-c3cnc(C4CC4)o3)cc2)cc1", "growth": "-0.814% (active)"}
{"smiles": "Cc1ccc(C(=O)Nc2ccc(CN3CCN(C)CC3)c(C(F)(F)F)c2)cc1C#Cc1cnc(N)cc1C#N", "growth": "-63.8% (active)"}
